Experimental findings from PubChem BioAssay (NCI) are described below.

Some test systems named below: T-47D breast; BT-549 breast; MDA-MB-435 melanoma; SW-620 colon; MCF7 breast; HCT-116 colon; HCC-2998 colon; KM12 colon.
What all share (test): NCI-60 one-dose screen, 48 h (100 = growth as untreated, 0 = no growth, -100 = all killed)
What all share (conditions): 10 µM unless noted

Each structure is given as a SMILES string. Compounds without any hit were thinned out: in the full panel of roughly 83,000, 20% have a hit.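 Cells were grown in 96-well plates and exposed to the test compound at a single concentration for 48 hours; results are reported as percent growth, with values below 10 considered active.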 Values without a mark were called inactive. The source made the active and inactive calls.

Consider `O=C(CCc1nnc(-c2c(Cl)cccc2Cl)o1)c1nc2ccccc2[nH]1`, for which the growth in the assay on T-47D breast is 52%; in the assay on BT-549 breast it was 56.3%; in the assay with MDA-MB-435 melanoma, -0.531% (active); with SW-620 colon it was 35.8%; in the assay with MCF7 breast it was 44.7%; in the assay on HCT-116 colon it was 22.1%. Moreover, the growth with HCC-2998 colon was 65.9%; with KM12 colon it was 28.7%.

On to `Cn1cc(-c2cc3ncnc(Nc4ccc(CC(=O)Nc5cc(C(C)(C)C)on5)cc4)c3s2)cn1`, for which the growth in the assay on T-47D breast was 30.7%; in the assay on BT-549 breast, 52.5%; in the assay on MDA-MB-435 melanoma it was 40.7%; with SW-620 colon, 38.8%; in the assay with MCF7 breast, 41.5%; with HCT-116 colon it was 21.8%. The figures for the growth in the assay with HCC-2998 colon and with KM12 colon were 99.1% and 19.1%, respectively.

`Fc1cc2c(cc1Cl)N(c1ncnc3ccc(-c4cnc5cnccn45)cc13)CC2`: the growth with T-47D breast was 74.9%; in the assay on BT-549 breast, 83.7%; in the assay on MDA-MB-435 melanoma, 101%; in the assay with SW-620 colon, 101%; in the assay on MCF7 breast it was 75.8%; in the assay with HCT-116 colon, 83.5%. Also, the growth is 90.6% in the assay with HCC-2998 colon and 98.1% with KM12 colon.

For `CCOC(=O)c1[nH]c(C)c(C(=O)OCc2ccccc2C#N)c1C`, the growth is 103% with T-47D breast; 50.5% in the assay on BT-549 breast; 9.9% (active) in the assay with MDA-MB-435 melanoma; 41.4% in the assay on SW-620 colon; 30.5% with MCF7 breast; 40.9% with HCT-116 colon. Moreover, the growth was 64.3% in the assay on HCC-2998 colon and 42.8% in the assay on KM12 colon.

In the case of `CCOC(=O)Nc1ccc(-c2nc(-c3cccc(OC)c3)c(-c3ccnc(Br)c3)[nH]2)cc1`, the growth is 13% in the assay with T-47D breast; 56.1% in the assay with BT-549 breast; 46.9% in the assay with SW-620 colon; 17.3% in the assay with MCF7 breast; 25.4% with HCT-116 colon; 40.9% in the assay with HCC-2998 colon. Besides, in the assay on KM12 colon, the growth was 24.7%.

On to `Clc1ccc2c(c1)N(CCCN1CCCC1)c1ccccc1S2`, for which the growth is 57.8% in the assay on T-47D breast; 66.5% with BT-549 breast; -35.9% (active) with MDA-MB-435 melanoma; 26.2% in the assay on SW-620 colon; 6.29% (active) with MCF7 breast; 26.5% in the assay with HCT-116 colon. The growth in the assay on HCC-2998 colon is 32%; in the assay on KM12 colon it was 44.6%.

With `Cc1ccc(-c2nn(C)c(=O)c3noc(-c4ccc(C)cc4)c23)cc1`, the growth in the assay with T-47D breast was 24.2%; in the assay on BT-549 breast, 30.8%; in the assay with MDA-MB-435 melanoma, -5.41% (active); with SW-620 colon it was 21.1%; with MCF7 breast, 30%; in the assay with HCT-116 colon, 37.5%. Further, the figures for the growth with HCC-2998 colon and with KM12 colon were 70.8% and 35.9%, respectively.

For `Brc1ccc2[nH]cc(-c3nc(-c4c[nH]c5ccncc45)cs3)c2c1`, the growth in the assay on T-47D breast is -48.3% (active); with BT-549 breast, 87.8%; in the assay with MDA-MB-435 melanoma, -90.8% (active); in the assay on SW-620 colon, -76.7% (active); with MCF7 breast, -63.3% (active); in the assay with HCT-116 colon, -93.7% (active). Moreover, the growth was -79.3% (active) with HCC-2998 colon and -81.9% (active) in the assay with KM12 colon.

Consider `NCCNc1nc2ccccc2c2c(=O)c3cccc(F)c3sc12`, for which the growth in the assay with T-47D breast is 70.7%; in the assay with BT-549 breast, 98.5%; with MDA-MB-435 melanoma, 58.5%; in the assay with SW-620 colon it was 17.7%; in the assay with MCF7 breast it was 45.1%; in the assay with HCT-116 colon, 15.1%. For the same compound, the results for the growth in the assay with HCC-2998 colon and in the assay on KM12 colon were 15.5% and 34.3%, respectively.

As to `c1ccc2c(c1)Nc1ccncc1S2`, the growth is 95.3% in the assay with T-47D breast; 75% with BT-549 breast; 121% in the assay with MDA-MB-435 melanoma; 92.5% in the assay with SW-620 colon; 100% in the assay on MCF7 breast; 82% in the assay on HCT-116 colon. Also, the growth with KM12 colon was 103%.

Consider `CC(C)OC(=O)Nc1ccc(-c2nc(-c3cccc(OCCN4CCOCC4)c3)c(-c3ccnc(Br)c3)[nH]2)cc1`, for which the growth with T-47D breast was 31.2%; in the assay on BT-549 breast, 42.1%; in the assay with SW-620 colon, 19.9%; in the assay with MCF7 breast it was -9.12% (active); with HCT-116 colon, 22.3%; in the assay on HCC-2998 colon it was 29.4%. Besides, the growth in the assay on KM12 colon was 10.4%.

As to `O=S(=O)(Nc1ccc(-c2nc(-c3cccc(OCCN4CCOCC4)c3)c(-c3ccnc(Br)c3)[nH]2)cc1)c1ccccc1`, the growth was 26.6% in the assay with T-47D breast; 54.3% in the assay on BT-549 breast; 43.5% in the assay on SW-620 colon; 9.52% (active) in the assay on MCF7 breast; 23.6% with HCT-116 colon; 19.1% with HCC-2998 colon. In the assay with KM12 colon, the growth was 8.86% (active).

With `CCCCCCCCCCCCCCCCCCOc1ccc(CC(=O)OCC[N+]2(C)CCCCC2)cc1`, the growth was 92.6% with T-47D breast; 112% in the assay with BT-549 breast; 96.2% in the assay on SW-620 colon; 91% in the assay with MCF7 breast; 57.7% in the assay with HCT-116 colon; 97.4% in the assay on HCC-2998 colon. The growth in the assay with KM12 colon was 101%.

As for `CCOC(=O)C1=C(N)Oc2c(sc3c(C)cccc23)C1c1ccc(OC)cc1` (centres undefined), the growth with T-47D breast was 26%; in the assay on BT-549 breast it was 49.6%; in the assay on SW-620 colon, 20.3%; with MCF7 breast, 7.65% (active); with HCT-116 colon it was 18.4%; in the assay on HCC-2998 colon, 74.4%. The growth in the assay on KM12 colon was 27.4%.

With `COC(=O)Nc1ccc(-c2nc(-c3cccc(OC)c3)c(-c3ccnc(Br)c3)[nH]2)cc1`, the growth is 22.2% in the assay on T-47D breast; 72.7% in the assay with BT-549 breast; 74.5% with SW-620 colon; 33.1% in the assay on MCF7 breast; 54.2% in the assay on HCT-116 colon; 71.5% in the assay on HCC-2998 colon. In addition, the growth in the assay with KM12 colon is 48%.

Regarding `CCc1cccc2c3c(sc12)C(c1ccc(F)cc1)C(C#N)=C(N)O3` (centres undefined), the growth in the assay on T-47D breast was 42.1%; in the assay with BT-549 breast it was 19.7%; with SW-620 colon, 30.3%; in the assay with MCF7 breast, 16.1%; in the assay with HCT-116 colon, 17.7%; in the assay on HCC-2998 colon, 15.4%. Further, the growth in the assay with KM12 colon was 25.1%.

As to `CCc1cccc2c3c(sc12)C(c1ccc(Cl)cc1)C(C#N)=C(N)O3` (centres undefined), the growth in the assay on T-47D breast was 27.8%; in the assay on BT-549 breast, 50.8%; with SW-620 colon, 33.4%; in the assay with MCF7 breast, 10.3%; with HCT-116 colon, 17.9%; in the assay on HCC-2998 colon, 17.5%. In addition, in the assay on KM12 colon, the growth is 18.5%.

As to `Cc1cccc2c3c(sc12)C(c1ccc(Cl)cc1)C(C#N)=C(N)O3` (centres undefined), the growth was 45.9% in the assay on T-47D breast; 17.9% with BT-549 breast; 26.9% in the assay with SW-620 colon; 9.7% (active) in the assay with MCF7 breast; 14.2% with HCT-116 colon; 18.3% in the assay on HCC-2998 colon. The growth in the assay on KM12 colon is 9.62% (active).

As to `Cc1ccc(-c2cnc3sc(C(=O)NCCc4ccccc4)c(C)n23)cc1`, the growth with T-47D breast is 70%; with BT-549 breast, 79.5%; in the assay on SW-620 colon, 91.9%; in the assay with MCF7 breast it was 83.2%; in the assay with HCT-116 colon, 95.6%; in the assay with HCC-2998 colon it was 96.9%. Further, in the assay on KM12 colon, the growth was 96%.

In the case of `CCOC(=O)C1=C(N)Oc2c(sc3c(CC)cccc23)C1c1ccc(F)cc1` (centres undefined), the growth in the assay with T-47D breast is 26.8%; in the assay on BT-549 breast it was 73.6%; in the assay on SW-620 colon it was 22.3%; with MCF7 breast, 10.2%; in the assay on HCT-116 colon, 25.5%; in the assay with HCC-2998 colon, 61.4%. Also, the growth in the assay on KM12 colon was 24%.

As for `Cc1cccc(NC2=C(Cl)C(=O)c3nc(C)ccc3C2=O)c1`, the growth in the assay with T-47D breast was -50.2% (active); in the assay on BT-549 breast it was 3.34% (active); in the assay with SW-620 colon it was -13.7% (active); with MCF7 breast it was -57.8% (active); with HCT-116 colon, -47.6% (active); in the assay with HCC-2998 colon, 3.47% (active). Moreover, in the assay with KM12 colon, the growth was 33.5%.

As for `COc1cccc(-c2nc(-c3ccc(NS(=O)(=O)c4ccccc4)cc3)[nH]c2-c2ccnc(Br)c2)c1`, the growth with T-47D breast is 14.2%; in the assay on BT-549 breast, 51.3%; in the assay on SW-620 colon, 34.3%; with MCF7 breast, 9.68% (active); with HCT-116 colon, 17%; in the assay on HCC-2998 colon, 21.8%. Further, the growth with KM12 colon was 8.67% (active).

For the compound `CCCCCCn1c(-c2ccc(C(=O)O/N=C(\N)c3ccc(OC)cc3)cc2)nc(-c2ccccc2)c1-c1ccccc1`, the growth in the assay with T-47D breast is -30.4% (active); in the assay on BT-549 breast, -2.06% (active); in the assay on SW-620 colon it was -1.32% (active); in the assay with MCF7 breast it was -39.3% (active); in the assay with HCT-116 colon it was -56.1% (active); in the assay with HCC-2998 colon, 3.48% (active). In addition, the growth with KM12 colon is 15.7%.
